Hits are enriched below; roughly 21% of the tested compounds scored in any of these assays.
IL1B secr inh = qHTS for Inhibitors of Inflammasome Signaling: IL-1-beta AlphaLISA Primary Screen; actives 4.7% (n = 360,000); THP-1 LPS/ATP IL-1B secretion, AlphaLISA, 16 h; active compounds read low; activity change, % at 57.5 µM; in the data active = activity change below about -50%; inconclusive = mostly about -30% to -49%
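Secreted IL-1B measured by AlphaLISA bead assay after 16 h compound exposure of THP-1 cells; compounds (final up to 57.5 uM) added 1 h before LPS (250 ng/mL) and ATP (1.25 mM) stimulation; lower signal means less secretion.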
RORgamma inh = qHTS for inhibitors of ROR gamma transcriptional activity; Potency, µM (doses to about 53.6 µM), for inactives: at the top dose activity change, negative = inhibition, actives largely listed as inhibitors; AID 2551, 2010; actives 5.4% (n = 310,000); Drosophila S2 Gal4-RORgamma UAS-luciferase reporter, 20 h; Nuclear receptor ROR-gamma (Mus musculus), P51450; note: potency is the fitted concentration of half-maximal effect; nearly all actives have a fitted effect of over 60% in size
Target sequence (P51450 whole entry, looked up, the tested form may be a part): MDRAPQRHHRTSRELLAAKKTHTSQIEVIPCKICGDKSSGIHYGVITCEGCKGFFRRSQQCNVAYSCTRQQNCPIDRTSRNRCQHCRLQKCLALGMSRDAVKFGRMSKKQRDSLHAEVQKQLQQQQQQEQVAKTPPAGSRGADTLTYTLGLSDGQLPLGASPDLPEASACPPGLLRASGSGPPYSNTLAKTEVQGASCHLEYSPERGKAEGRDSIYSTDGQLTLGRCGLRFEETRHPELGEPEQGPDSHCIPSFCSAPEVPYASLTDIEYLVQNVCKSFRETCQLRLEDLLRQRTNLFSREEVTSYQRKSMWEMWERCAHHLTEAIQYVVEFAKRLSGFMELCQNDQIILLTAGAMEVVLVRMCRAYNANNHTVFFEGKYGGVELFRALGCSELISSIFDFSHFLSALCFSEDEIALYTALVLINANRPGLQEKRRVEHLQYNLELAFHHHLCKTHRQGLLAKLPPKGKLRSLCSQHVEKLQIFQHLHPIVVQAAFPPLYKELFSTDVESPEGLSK
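Luciferase reporter read in Schneider cells carrying Gal4-RORγ (mouse) and UAS-Photinus luciferase; cells given compound 1 h before 700 uM copper sulfate induction, then incubated 20 h at ambient temperature.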
TDP1 cell noCPT = qHTS for Inhibitors of human tyrosyl-DNA phosphodiesterase 1 (TDP1): qHTS in cells in absence of CPT | Potency, µM (titrated, usually from 46.2 µM), without a hit: at the top dose activity change, negative = growth inhibition, hits mostly inhibitors | actives 15% (n = 420,000) | AID 686978, 2013 | DT40 Tdp1-/- hTDP1 cells, no CPT, ATP luminescence, 48 h; note: potency is the fitted concentration of half-maximal effect; nearly all actives have a fitted effect of over 55% in size
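Growth of hTDP1-complemented DT40 Tdp1-knockout cells is measured by ATP luminescence after at least 48 hr compound exposure at 37 °C, with DMSO substituting for the 20 nM CPT used in the parallel screen.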
ELG1 DNA repair = qHTS screen for small molecules that inhibit ELG1-dependent DNA repair in human embryonic kidney (HEK293T) cells expressing luciferase-tagged ELG1; actives 2.3% (n = 330,000); HEK293T ELG1-luciferase reporter, luminescence, 16 h; DNA damage induced by 5-fluorouridine; Potency, µM (doses to about 46.1 µM), for inactives: top-dose activity change, negative = inhibition, hits mostly inhibitors; note: potency is the fitted concentration of half-maximal effect; nearly all actives have a fitted effect of over 55% in size
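Overnight (16 hr) co-exposure of 2,000 cells/well to 5-fluorouridine and compound at 37 °C preceded detection. Luciferase was quantified via ONE-Glo luminescence; loss of signal denotes inhibition.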
TDP1 cell CPT = qHTS for Inhibitors of human tyrosyl-DNA phosphodiesterase 1 (TDP1): qHTS in cells in presence of CPT; chicken DT40 Tdp1-/-;hTDP1 cells + 20 nM CPT, ATP luminescence, 48 h; Potency, µM (titrated, usually from 46.2 µM), inactives show at the top dose activity change, negative = growth inhibition, actives largely listed as inhibitors; actives 12% (n = 420,000); note: potency is the fitted concentration of half-maximal effect; nearly all actives have a fitted effect of over 55% in size
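Chicken DT40 Tdp1-/- cells stably complemented with human TDP1 were seeded at 400 cells/well in medium containing 20 nM camptothecin, exposed to pin-transferred compounds, and grown at 37 °C for at least 48 hr. Viability was read as ATP luminescence.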
VP16 counter = VP16 counterscreen qHTS for inhibitors of ROR gamma transcriptional activity; Potency, µM (series often up to 53.6 µM), for inactives: at the highest dose activity, negative = inhibition, most hits filed as inhibitors; Drosophila S2 Gal4-VP16 UAS-luciferase, luminescence, 20 h; actives 3.5% (n = 310,000); AID 2546, 2010;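 note: Gal4-VP16 expression switched on by copper sulfate through the metallothionein promoter; potency is the fitted concentration of half-maximal effect; nearly all actives have a fitted effect of over 50% in size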
* marks the source's active call; other numbers are inactive results; ? = inconclusive; . = no result given; [ ] = dose if it differs, or a comment. Unless noted, calls come from the whole dose curve; as a rule, active = well fitted curve in the direction sought with a large enough effect; inconclusive = small, poorly fitted or top-dose-only effect, or another doubt; inactive = no such curve, though single readings can be large; an effect the other way counts as inactive or inconclusive. % is set by controls: 0 for no effect and ±100 for the full control effect.

SMILES | IL1B secr inh | RORgamma inh | TDP1 cell noCPT | ELG1 DNA repair | TDP1 cell CPT | VP16 counter
CCSc1ncc(Cl)c(C(=O)Nc2ccc(S(=O)(=O)Nc3ncccn3)cc2)n1 | -3.2 | -0.8% | 5.6% | ? | 5.1% | -6.0%
Cc1nnc(SC(=O)N2c3ccccc3Sc3ccccc32)s1 | -100.9* | -33.1%[0.365 µM] | 10.3µM* | ? | 13µM* | .
CSc1cccc(NC(=S)N(CCN(C)C)C(C)c2ccccn2)c1 (stereo not given) | -23.2 | 17.8µM* | -27.7% | ? | -29.2% | ?
Cc1nn(C)c(C)c1CNC(=O)c1cnn2c1NC(c1ccccc1)CC2C(F)(F)F (stereo not given) | -4.3 | 39.7% | -20.7% | -4.1% | ? | 0.3%
Cc1ccc(-c2nc(SCC(=O)NCC3CCCO3)c(-c3ccc(Cl)cc3)[nH]2)cc1 (stereo not given) | ? | ? | 20.6µM* | -18.5% | ? | -11.2%
Cc1ccc(O)c(Nc2c3ccccc3nc3ccccc23)c1 | -95.3* | -32.3% | ? | 8.2µM* | 16.4µM* | ?
Cc1c(Nc2scc(-c3ccccc3)[n+]2-c2ccccc2)c(=O)n(-c2ccccc2)n1C | -26.6 | 25.3% | 20.6µM* | 5.2% | ? | 1.6%
CCOC(=O)Cc1csc(NC(=O)c2ccc(Cl)nc2)n1 | 4.0 | -17.0% | 23.1µM* | -15.9% | ? | -4.7%
Cn1c(=O)c2c(nc(Sc3ncnn3CC(=O)N3CCOCC3)n2C)n(C)c1=O | 9.6 | 0.7% | -0.5% | 0.0% | 0.7% | -0.8%
CN(C(=O)c1cc(COc2ccc(F)cc2Cl)on1)C1CCOC1 (stereo not given) | -12.4 | . | ? | . | ? | .
Cc1cccc(N2CCN(C(=O)c3ccc4nc(N5CCC(C)CC5)sc4c3)CC2)c1C | . | . | 16.4µM* | . | 20.6µM* | .
CCOC(=O)COn1c(-c2cccc(Cl)c2)nc2ccc([N+](=O)[O-])cc21 | 1.0 | 27.3% | -29.5% | 27.5% | -7.0% | 0.3%
Cc1c(C)n(Cc2ccccc2)c2ccc(C(=O)NCCN3CCOCC3)cc12 | 6.8 | -8.6% | -29.0% | 13.5% | ? | 13.3%
COc1ccc(C(O)c2nc(-c3cc(F)cc(Cl)c3)cs2)cc1 (stereo not given) | -18.2 | . | ? | . | ? | .
CC(C)(C)OC(=O)N[C@@H](CCCCNC(=O)OCc1ccccc1)c1nnc([C@H](CCCCNC(=O)OCc2ccccc2)NC(=O)OC(C)(C)C)o1 | -14.0 | 2.6% | ? | -27.5% | ? | 3.0%
O=S(=O)(NCc1cccs1)c1ccc(Cl)s1 | -20.3 | . | 9.9% | 1.8% | -6.4% | .
Cc1cc2c(cc1S(=O)(=O)N1CCN(c3ccccc3)CC1)OCCN2C | 6.8 | 40.3% | -25.7% | 3.3% | 7.31µM* | 9.1%
CC(=O)Nc1ccc(C(=O)OCC(=O)N(C)C2CCCCC2)cc1 | 3.1 | 5.2% | -2.6% | ? | 24.0% | -10.0%
CCc1ccccc1NC(=O)CN1CCCN(Cc2cc(C)ccc2C)S1(=O)=O | . | . | 16.4µM* | . | 14.6µM* | .
O=C(NCC(c1ccco1)N1CCCC1)c1cc2cc(Cl)ccc2o1 (stereo not given) | -25.8 | . | ? | ? | 18.4µM* | .
COc1ccccc1C(=O)C1CCCN(C(=O)CCC(=O)c2ccccc2)C1 (stereo not given) | 4.9 | 34.5% | 29.1µM* | 6.5% | 10.3µM* | -16.3%
O=C(c1ccc2c(c1)N(Cc1ccccc1F)C(=O)c1ccccc1S2(=O)=O)N1CCC(Cc2ccccc2)CC1 | . | . | 20.6µM* | . | 16.4µM* | .
CSc1cccc(Nc2ccc(S(=O)(=O)N3CCOCC3)cc2[N+](=O)[O-])c1 | -29.2 | . | ? | -26.5% | -15.1% | .
O=C(O)c1ccc(S(=O)(=O)N[C@H](Cc2ccc(C(F)(F)F)cc2)C(=O)O)cc1 | . | 6.7% | . | . | . | 4.1%
NNc1nc2c(-c3ccc(Cl)cc3)nnn2c2ccccc12 | 1.6 | ? | ? | ? | 10.3µM* | -10.3%
SMILES | IL1B secr inh | RORgamma inh | TDP1 cell noCPT | ELG1 DNA repair | TDP1 cell CPT | VP16 counter
COc1ccsc1C(=O)N1CCN(Cc2ccc3c(c2)OCO3)CC1 | 0.0 | -34.6% | -22.0% | ? | -9.9% | 1.7%
COc1cc(NC(=O)c2c(-c3ccccc3Cl)noc2C)c2ncccc2c1 | 10.7 | . | 16.4µM* | . | 16.4µM* | .
CCOC(=O)C1CN(S(C)(=O)=O)c2cc(CC(=O)OC)ccc2O1 (stereo not given) | -101.4* | 3.2% | 10.5% | -10.9% | 7.9% | -14.2%
c1ccc(-c2nn3c(Cn4cnc5ccccc54)nnc3s2)cc1 | -0.8 | 0.0708µM* | ? | 9.7% | ? | 11.6%[0.365 µM]
Cc1cc2cc(C)c3nnc(SCC(=O)Nc4ccc(S(=O)(=O)N5CCCCC5C)cc4)n3c2cc1C (stereo not given) | 8.2 | 4.7%[10 µM] | 10.3µM* | ? | ? | -9.4%
CN(Cc1ccccc1)C(=O)c1cccc(NC(=O)Cc2ccc(NC(=O)C3CCCN(C(=O)c4ccccc4)C3)cc2)c1 (stereo not given) | 45.0 | . | ? | . | ? | .
CC(=O)NCCNC(=O)c1cnn(-c2nccc(-c3cc(C)sc3C)n2)c1C | . | . | -7.1% | . | ? | .

Assay outcomes as filed in PubChem BioAssay.
